Data from PubChem BioAssay (NCI).
“And” between values parts separate entries of the source, which are not always exact repeats. Equal entries are not always repeated. About 83,000 compounds went through this panel and 20% of them were active in at least one assay; those are over-represented in the sample as a whole.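 Interpretation: 100, growth as untreated; towards 0, rising growth inhibition; 0, no net growth; 0 to -100, cell death. Compounds scoring below 10 were considered active.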 The source made the active and inactive calls.

What was measured:
Assay in all cases: NCI-60 one-dose screen, 48 h (100 = growth as untreated, 0 = no growth, -100 = all killed)
NCI-H23 lung = test system: NCI-H23 lung
NCI-H226 lung = test system: NCI-H226 lung
NCI-H322M lung = details: 10 µM unless noted
HOP-62 NSCLC = test system: HOP-62 NSCLC
NCI-H460 lung = test system: NCI-H460 lung
HOP-92 NSCLC = test system: HOP-92 NSCLC
NCI-H522 lung = test system: NCI-H522 lung
A549/ATCC NSCLC = test system: A549/ATCC NSCLC
786-0 renal = test system: 786-0 renal
COLO 205 colon = test system: COLO 205 colon
DU-145 prostate = test system: DU-145 prostate
K-562 leukemia = test system: K-562 leukemia
MALME-3M melanoma = test system: MALME-3M melanoma
MDA-MB-231 breast = test system: MDA-MB-231 breast
RXF 393 renal = test system: RXF 393 renal
SF-268 CNS = test system: SF-268 CNS
SF-295 CNS = test system: SF-295 CNS
SF-539 CNS = test system: SF-539 CNS
UACC-257 melanoma = test system: UACC-257 melanoma
M14 melanoma = test system: M14 melanoma

Measured: growth

COC(=O)c1c2c(c(C)[n+]([O-])c1C)C(=O)C(NCCN1CCOCC1)=CC2=O
active: COLO 205 colon; 10 µM unless noted 6.73% | MALME-3M melanoma; 10 µM unless noted -13.2%
inactive: NCI-H23 lung; 10 µM unless noted 59.7% | NCI-H226 lung; 10 µM unless noted 103% | NCI-H322M lung 72.5% | HOP-62 NSCLC; 10 µM unless noted 101% | NCI-H460 lung; 10 µM unless noted 55.4% | HOP-92 NSCLC; 10 µM unless noted 146% | NCI-H522 lung; 10 µM unless noted 87.5% | A549/ATCC NSCLC; 10 µM unless noted 91.3% | 786-0 renal; 10 µM unless noted 89.9% | DU-145 prostate; 10 µM unless noted 84.3% | K-562 leukemia; 10 µM unless noted 75.6% | MDA-MB-231 breast; 10 µM unless noted 70.8% | RXF 393 renal; 10 µM unless noted 96.3% | SF-268 CNS; 10 µM unless noted 79.3% | SF-295 CNS; 10 µM unless noted 82.7% | SF-539 CNS; 10 µM unless noted 89.5% | UACC-257 melanoma; 10 µM unless noted 48.4% | M14 melanoma; 10 µM unless noted 62.9%

COc1ccc2c(c1)CC[C@@H]1[C@@H]2CC[C@]2(C)C3C(=CCC4C(=O)N(c5ccccc5)C(=O)C43)C[C@@H]12 (some centres undefined)
inactive: NCI-H23 lung; 10 µM unless noted 84.4% | NCI-H226 lung; 10 µM unless noted 90.8% | NCI-H322M lung 103% | HOP-62 NSCLC; 10 µM unless noted 90.3% | NCI-H460 lung; 10 µM unless noted 93.7% | HOP-92 NSCLC; 10 µM unless noted 99.3% | NCI-H522 lung; 10 µM unless noted 80.1% | A549/ATCC NSCLC; 10 µM unless noted 92.3% | 786-0 renal; 10 µM unless noted 87.7% | COLO 205 colon; 10 µM unless noted 94.4% | DU-145 prostate; 10 µM unless noted 114% | K-562 leukemia; 10 µM unless noted 76.9% | MALME-3M melanoma; 10 µM unless noted 96.1% | MDA-MB-231 breast; 10 µM unless noted 86.6% | RXF 393 renal; 10 µM unless noted 93.7% | SF-268 CNS; 10 µM unless noted 94.1% | SF-295 CNS; 10 µM unless noted 96.4% | SF-539 CNS; 10 µM unless noted 96.7% | UACC-257 melanoma; 10 µM unless noted 86.1% | M14 melanoma; 10 µM unless noted 89.4%

O=C(/C=C/c1cccc(Oc2ccc(Cl)cc2)c1)c1ccccc1
inactive: NCI-H23 lung; 10 µM 90.8% | NCI-H226 lung; 10 µM 104% | HOP-62 NSCLC; 10 µM 98.5% | NCI-H460 lung; 10 µM 97.3% | HOP-92 NSCLC; 10 µM 111% | NCI-H522 lung; 10 µM 89.2% | A549/ATCC NSCLC; 10 µM 96.2% | 786-0 renal; 10 µM 91.3% | COLO 205 colon; 10 µM 104% | DU-145 prostate; 10 µM 95.3% | K-562 leukemia; 10 µM 31.6% | MALME-3M melanoma; 10 µM 102% | MDA-MB-231 breast; 10 µM 113% | RXF 393 renal; 10 µM 101% | SF-268 CNS; 10 µM 101% | SF-295 CNS; 10 µM 94.9% | SF-539 CNS; 10 µM 99.8% | UACC-257 melanoma; 10 µM 101% | M14 melanoma; 10 µM 89.5%
active: NCI-H23 lung; 100 µM -57.9% | NCI-H226 lung; 100 µM -63.2% | NCI-H322M lung -73% [100 µM] | HOP-62 NSCLC; 100 µM -80.5% | NCI-H460 lung; 100 µM -76.6% | HOP-92 NSCLC; 100 µM -90.7% | NCI-H522 lung; 100 µM -64.6% | A549/ATCC NSCLC; 100 µM -75.7% | 786-0 renal; 100 µM -88.9% | COLO 205 colon; 100 µM -71% | DU-145 prostate; 100 µM -98.4% | K-562 leukemia; 100 µM -29% | MALME-3M melanoma; 100 µM -85.2% | MDA-MB-231 breast; 100 µM -61.9% | RXF 393 renal; 100 µM -68.2% | SF-268 CNS; 100 µM -78.3% | SF-295 CNS; 100 µM -95.3% | SF-539 CNS; 100 µM -92.3% | UACC-257 melanoma; 100 µM -86.8% | M14 melanoma; 100 µM -54.4%

N#C/C(=C\c1ccccc1Cl)c1cc2ccccc2[nH]1
inactive: NCI-H23 lung; 10 µM unless noted 82.8% | NCI-H226 lung; 10 µM unless noted 75.2% | NCI-H322M lung 89.5% | HOP-62 NSCLC; 10 µM unless noted 65.3% | NCI-H460 lung; 10 µM unless noted 90.5% | HOP-92 NSCLC; 10 µM unless noted 37.3% | NCI-H522 lung; 10 µM unless noted 82.5% | A549/ATCC NSCLC; 10 µM unless noted 90.5% | 786-0 renal; 10 µM unless noted 99.6% | COLO 205 colon; 10 µM unless noted 105% | DU-145 prostate; 10 µM unless noted 100% | K-562 leukemia; 10 µM unless noted 70.5% | MALME-3M melanoma; 10 µM unless noted 92.8% | MDA-MB-231 breast; 10 µM unless noted 68.7% | RXF 393 renal; 10 µM unless noted 102% | SF-268 CNS; 10 µM unless noted 96.3% | SF-295 CNS; 10 µM unless noted 93.9% | SF-539 CNS; 10 µM unless noted 89.4% | UACC-257 melanoma; 10 µM unless noted 94.2% | M14 melanoma; 10 µM unless noted 91.8%

O=C(NNc1ccccc1)c1ccccc1
inactive: NCI-H23 lung; 10 µM unless noted 98.2% and 95.8% | NCI-H226 lung; 10 µM unless noted 93% and 105% | NCI-H322M lung 66.8% | HOP-62 NSCLC; 10 µM unless noted 99.1% and 47.3% | NCI-H460 lung; 10 µM unless noted 85.1% | HOP-92 NSCLC; 10 µM unless noted 102% and 95.2% | NCI-H522 lung; 10 µM unless noted 48.1% | A549/ATCC NSCLC; 10 µM unless noted 72.5% and 64.1% | 786-0 renal; 10 µM unless noted 86.1% and 64.6% | COLO 205 colon; 10 µM unless noted 95% and 65.3% | DU-145 prostate; 10 µM unless noted 98.1% and 71.3% | K-562 leukemia; 10 µM unless noted 18% and 19.8% | MALME-3M melanoma; 10 µM unless noted 99.2% | MDA-MB-231 breast; 10 µM unless noted 70.6% and 53.6% | RXF 393 renal; 10 µM unless noted 123% | SF-268 CNS; 10 µM unless noted 78.9% and 58.7% | SF-295 CNS; 10 µM unless noted 64.5% | SF-539 CNS; 10 µM unless noted 95.1% and 96.7% | UACC-257 melanoma; 10 µM unless noted 56.8% and 81.2% | M14 melanoma; 10 µM unless noted 53.9% and 38.5%

O=C1Nc2ccccc2/C1=C/c1cccn1CCCCCn1c2ccccc2c(=O)c2ccccc21
inactive: NCI-H23 lung; 10 µM unless noted 69.6% | NCI-H226 lung; 10 µM unless noted 70% | NCI-H322M lung 98.8% | HOP-62 NSCLC; 10 µM unless noted 58.3% | NCI-H460 lung; 10 µM unless noted 95.9% | HOP-92 NSCLC; 10 µM unless noted 65.5% | NCI-H522 lung; 10 µM unless noted 66.3% | A549/ATCC NSCLC; 10 µM unless noted 81.4% | 786-0 renal; 10 µM unless noted 105% | COLO 205 colon; 10 µM unless noted 56.2% | DU-145 prostate; 10 µM unless noted 97.9% | K-562 leukemia; 10 µM unless noted 52.1% | MALME-3M melanoma; 10 µM unless noted 84.5% | MDA-MB-231 breast; 10 µM unless noted 69.3% | RXF 393 renal; 10 µM unless noted 89.2% | SF-268 CNS; 10 µM unless noted 83.3% | SF-295 CNS; 10 µM unless noted 93.1% | SF-539 CNS; 10 µM unless noted 94.2% | UACC-257 melanoma; 10 µM unless noted 106% | M14 melanoma; 10 µM unless noted 73.3%
